{"source": "PubChem BioAssay (Tox21)", "note": "Records with an inconclusive call do not appear. Values without a mark were called inactive. Calls follow the shape of the full dose curve. % is scaled to controls: 0 for no effect and ±100 for the full control effect.", "data": [{"molecular_target": "Vitamin D3 receptor (Homo sapiens) (UniProt P11473)", "sequence (P11473 whole entry, looked up)": "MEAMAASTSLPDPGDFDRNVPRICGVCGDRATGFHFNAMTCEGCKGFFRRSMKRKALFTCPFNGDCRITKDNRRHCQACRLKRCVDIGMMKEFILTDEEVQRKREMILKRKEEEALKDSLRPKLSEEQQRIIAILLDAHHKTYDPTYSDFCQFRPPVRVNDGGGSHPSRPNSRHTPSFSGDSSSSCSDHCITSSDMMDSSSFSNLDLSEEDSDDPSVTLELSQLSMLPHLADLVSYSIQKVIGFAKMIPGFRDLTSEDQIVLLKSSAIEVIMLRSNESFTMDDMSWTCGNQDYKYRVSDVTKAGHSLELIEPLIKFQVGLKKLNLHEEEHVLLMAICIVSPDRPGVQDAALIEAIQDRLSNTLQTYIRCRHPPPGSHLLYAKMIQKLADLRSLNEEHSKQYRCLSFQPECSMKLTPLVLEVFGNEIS", "test": "qHTS assay to identify small molecule agonists of the vitamin D receptor (VDR) signaling pathway (AID 743222)", "settings": "HEK293T VDR-UAS-bla, beta-lactamase FRET ratio, 16 h; series mostly up to 63.5 µM; activation: at the top concentration", "description": "National Center for Advancing Translational Sciences [NCATS]\nNIH Chemical Genomics Center [NCGC]\nU.S. Environmental Protection Agency [EPA]\nNational Institutes of Environmental Health Sciences [NIEHS]\nNational Toxicology Program [NTP]\nU.S. Food and Drug Administration [FDA]\nThe vitamin D receptor (VDR), a member of nuclear hormone receptor superfamily, plays a critical role in calcium homeostasis and bone metabolism. It is also involved in cell differentiation and growth, and thrombogenicity.\nTox21 Assay Protocol Summary:\nVDR-bla cells were dispensed at 2,000 cells/6 uL/well into black wall/clear-bottom 1536-well plates using a Multidrop Combi (Thermo Fisher Scientific, Waltham, MA) dispenser. After the assay plates were incubated at a 37C and 5% CO2 for 4 h, 23 nL of compounds dissolved in DMSO, positive controls or DMSO only was transferred to the assay plate by a Pintool station (Kalypsys, San Diego, CA). The plates were incubated at 37C and 5% CO2 for 16 h. After 1 uL of LiveBLAzerTM B/G FRET substrate was added using a Bioraptr Flying Reagent Dispenser (FRD) workstation (Beckman Coulter, Indianapolis, IN, USA), the plates were incubated at room temperature for 2 h, and fluorescence intensity was measured by an Envision plate reader (PerkinElmer, Shelton, CT).", "values": [{"smiles": "NC(=O)NS(=O)(=O)c1ccc(Cl)cc1", "activation": "-0.731%"}, {"smiles": "Cc1nc(-c2ccccn2)ncc1C(=O)Nn1cc(C)c2cc(F)ccc21", "activation": "-2.43%"}, {"smiles": "CCOC(=O)C(Br)c1ccccc1", "note": "(stereo not given)", "activation": "3.64%"}, {"smiles": "CN(C)CCOc1ccccc1Cc1ccccc1", "activation": "0.391%"}, {"smiles": "CCNCCO", "activation": "4.05%"}, {"smiles": "CCCNC(C)C(=O)Nc1c(C)csc1C(=O)OC", "note": "(stereo not given)", "activation": "1.25%"}, {"smiles": "CC(C)Nc1nc(N)nc(Cl)n1", "activation": "-3.35%"}, {"smiles": "CC(C)S", "activation": "-3.89% [at 81.1 µM]"}, {"smiles": "CCc1cc2cc(OC)c(OC)cc2c(Cc2ccccc2)n1", "activation": "-6.83%"}, {"smiles": "CCCCCCCCOC(=O)CCCCCCCCC(=O)OCCCCCCCC", "activation": "4%"}, {"smiles": "CCCNC(C)(C)COC(=O)c1ccccc1", "activation": "5.36%"}, {"smiles": "O=c1oc2c(O)c(O)cc3c(=O)oc4c(O)c(O)cc1c4c23", "activation": "9.93% [at 29.5 µM]"}, {"smiles": "Cc1ccc(C)c(N)c1", "activation": "-3.1%"}, {"smiles": "CC(C)=CCC[C@](C)(O)[C@@H]1CC=C(C)CC1", "activation": "5.62%"}, {"smiles": "COc1ccccc1N1CCN(CCCNc2cc(=O)n(C)c(=O)n2C)CC1", "activation": "-6.99%"}, {"smiles": "ICCc1ccccc1", "activation": "-8.09%"}, {"smiles": "CCCCCCCCCC#N", "activation": "6.72%"}, {"smiles": "O=C1N(c2ccccc2)c2ccccc2C1(Cc1ccncc1)Cc1ccncc1", "activation": "5.35%"}, {"smiles": "O=C1CCCCC1C1CCCCC1", "note": "(stereo not given)", "activation": "3.24%"}, {"smiles": "C/C(=N\\O)[C@@H](C)NCC(C)(C)CN[C@H](C)/C(C)=N/O", "activation": "3.18%"}, {"smiles": "CC1CN(c2ccccc2)NC1=O", "note": "(stereo not given)", "activation": "-0.877%"}, {"smiles": "FC(F)(F)C(Cl)(Cl)Cl", "activation": "-0.718%"}, {"smiles": "CC(C)O", "activation": "-9.53% [at 81.1 µM]"}, {"smiles": "CCCCNC(=S)NCCCC", "activation": "-19.3%"}, {"smiles": "CC(C)(CO)[C@@H](O)C(=O)NCCC(=O)O", "activation": "0.396% [at 81.1 µM]"}, {"smiles": "CCN(O)CC", "activation": "1.06%"}, {"smiles": "O=C(Cl)c1cccc([N+](=O)[O-])c1", "activation": "-3.82%"}, {"smiles": "CCC1(C)NC(=O)NC1=O", "note": "(stereo not given)", "activation": "-5.67%"}, {"smiles": "COC(=O)c1ccc(OC)cc1", "activation": "4.98%"}, {"smiles": "NS(=O)(=O)c1cc(-c2nn[nH]n2)c(NCc2cccs2)cc1Cl", "activation": "5.64%"}, {"smiles": "O=C(O)C(=O)Cc1c[nH]c2ccccc12", "activation": "-4.6%"}, {"smiles": "CCCc1c2oc(C(=O)O)cc(=O)c2cc2c(=O)cc(C(=O)O)n(CC)c12", "activation": "-11.1%"}, {"smiles": "CCOC(=O)NCCC[Si](OCC)(OCC)OCC", "activation": "8.41%"}, {"smiles": "CC(C)(C)c1ccc(OC(=O)c2ccccc2O)cc1", "activation": "4.02%"}, {"smiles": "NC/C=C/C(=O)O", "activation": "4.48%"}, {"smiles": "CCCCCCCCCCCCCCCCOP(=O)([O-])OCC[N+](C)(C)C", "activation": "-18.6%"}, {"smiles": "CCC/C=C/CO", "activation": "6.34%"}, {"smiles": "CCN(CC)CC1CCCCN1CC(=O)N1c2ccccc2C(=O)Nc2cccnc21", "note": "(stereo not given)", "activation": "-18.4%"}, {"smiles": "CC1=C(O)C(=O)OC1C", "note": "(stereo not given)", "activation": "11.9%"}, {"smiles": "OCC(CBr)(CBr)CBr", "activation": "-1.35%"}]}]}
